# Where “and” joins values, the source holds several entries; their conditions need not be identical. Identical values can stand only once. Records with an inconclusive call do not appear. More than one record can exist for a structure, and the calls need not agree. Calls of active or inactive are those of the source. The calls were made as follows, unless noted: active = hit-call score of the fitted dose curve at least 0.9, where 1 is the maximum; inactive = score below 0.9.
# Tests used:
# [1] = CCTE_Harrill_HTTr_Viability_DMEM_12hr: (Pilot) CCTE's 12-hour Cell Viability Assessment for the High-Throughput Transcriptomics (HTTr) Platform, in MCF-7 cells cultured in DMEM + 10% fetal bovine serum, Harrill Lab (AID 2283974)
# In short: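 MCF-7 cells in DMEM + 10% FBS exposed 12 h to an eight-point dilution series; membrane integrity scored by propidium iodide exclusion with high-content imaging, bidirectional fitting versus DMSO.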
# [2] = CCTE_Harrill_HTTr_Viability_DMEM_24hr: (Pilot) CCTE's 24-hour Cell Viability Assessment for the High-Throughput Transcriptomics (HTTr) Platform, in MCF-7 cells cultured in DMEM + 10% fetal bovine serum, Harrill Lab (AID 2283975)
# In short: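 MCF-7 cells in DMEM with 10% FBS exposed for 24 hours to an eight-point dilution series. Membrane integrity by propidium iodide exclusion with high content imaging; bidirectional fit against DMSO.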
# [3] = CCTE_Harrill_HTTr_Viability_PRF_DMEM_6hr: (Pilot) CCTE's 6-hour Cell Viability Assessment for the High-Throughput Transcriptomics (HTTr) Platform, in MCF-7 cells cultured phenol red-free DMEM + 10% charcoal-stripped fetal bovine serum, Harrill Lab (AID 2283976)
# In short: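 MCF-7 cells in phenol red-free DMEM with 10% charcoal-stripped FBS exposed 6 hours to an eight-point dilution series. Propidium iodide exclusion imaged; curves fitted bidirectionally against DMSO.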
# [4] = CCTE_Harrill_HTTr_Viability_PRF_DMEM_12hr: (Pilot) CCTE's 12-hour Cell Viability Assessment for the High-Throughput Transcriptomics (HTTr) Platform, in MCF-7 cells cultured in phenol red-free DMEM + 10% charcoal-stripped fetal bovine serum, Harrill Lab (AID 2283977)
# In short: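 MCF-7 cells in phenol red-free DMEM with 10% charcoal-stripped FBS exposed 12 hours to an eight-point dilution series. Viability assessed by high-content imaging of propidium iodide exclusion; bidirectional fit versus DMSO.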
# [5] = CCTE_Harrill_HTTr_Viability_PRF_DMEM_24hr: (Pilot) CCTE's 24-hour Cell Viability Assessment for the High-Throughput Transcriptomics (HTTr) Platform, in MCF-7 cells cultured in phenol red-free DMEM + 10% charcoal-stripped fetal bovine serum, Harrill Lab (AID 2283980)
# In short: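 MCF-7 cells in phenol red-free DMEM with 10% charcoal-stripped FBS, eight-point dilution series, 24 h exposure. Membrane integrity by propidium iodide exclusion with high content imaging; bidirectional fit vs DMSO.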
# [6] = CCTE_Harrill_HTTr_Apoptosis_DMEM_6hr: (Pilot) CCTE's 6-hour Apoptosis Assessment for the High-Throughput Transcriptomics (HTTr) Platform, in MCF-7 cells cultured in DMEM + 10% fetal bovine serum, Harrill Lab (AID 2283981)
# In short: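 Caspase-3/7 activation read by high content imaging with CellEvent Caspase 3/7 Green in MCF-7 cells (DMEM + 10% FBS), 6 h after dosing; eight-point dilution series. Bidirectional fitting relative to DMSO baseline.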
# [7] = CCTE_Harrill_HTTr_Apoptosis_DMEM_12hr: (Pilot) CCTE's 12-hour Apoptosis Assessment for the High-Throughput Transcriptomics (HTTr) Platform, in MCF-7 cells cultured in DMEM + 10% fetal bovine serum, Harrill Lab (AID 2283982)
# In short: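 MCF-7 cells in DMEM + 10% FBS, exposed 12 h to an eight-point dilution series; caspase-3/7 activation imaged with CellEvent Green. Bidirectional fit versus DMSO.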
# [8] = CCTE_Harrill_HTTr_Apoptosis_DMEM_24hr: (Pilot) CCTE's 24-hour Apoptosis Assessment for the High-Throughput Transcriptomics (HTTr) Platform, in MCF-7 cells cultured in DMEM + 10% fetal bovine serum, Harrill Lab (AID 2283983)
# In short: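 MCF-7 cells in DMEM + 10% FBS, eight-point dilution series, 24 h exposure. Caspase-3/7 activation imaged by high-content imaging with CellEvent Caspase 3/7 Green. Bidirectional curve fitting against DMSO baseline.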
# [9] = CCTE_Harrill_HTTr_Apoptosis_PRF_DMEM_6hr: (Pilot) CCTE's 6-hour Apoptosis Assessment for the High-Throughput Transcriptomics (HTTr) Platform, in MCF-7 cells cultured phenol red-free DMEM + 10% charcoal-stripped fetal bovine serum, Harrill Lab (AID 2283984)
# In short: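 MCF-7 cells in phenol red-free DMEM + 10% charcoal-stripped FBS, eight-point dilution series, 6 h exposure. Caspase-3/7 activation imaged by high-content imaging with CellEvent Caspase 3/7 Green; bidirectional fit versus DMSO baseline.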
# [10] = CCTE_Harrill_HTTr_Apoptosis_PRF_DMEM_12hr: (Pilot) CCTE's 12-hour Apoptosis Assessment for the High-Throughput Transcriptomics (HTTr) Platform, in MCF-7 cells cultured in phenol red-free DMEM + 10% charcoal-stripped fetal bovine serum, Harrill Lab (AID 2283985)
# In short: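 MCF-7 cells in phenol red-free DMEM with 10% charcoal-stripped FBS, eight-point dilution series, 12 h exposure. Caspase-3/7 activation imaged by high content imaging with CellEvent Green reagent; bidirectional fit vs DMSO.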
# [11] = CCTE_Harrill_HTTr_Apoptosis_PRF_DMEM_24hr: (Pilot) CCTE's 24-hour Apoptosis Assessment for the High-Throughput Transcriptomics (HTTr) Platform, in MCF-7 cells cultured in phenol red-free DMEM + 10% charcoal-stripped fetal bovine serum, Harrill Lab (AID 2283986)
# In short: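 MCF-7 cells in phenol red-free DMEM with 10% charcoal-stripped FBS, exposed 24 h across an eight-point dilution series. Caspase-3/7 activation imaged with CellEvent Green by high content imaging; bidirectional fitting against DMSO.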
# [12] = target: Nucleoli Translocation, AR (gene 367) (UniProt P10275); experiment: UPITT_HCI_U2OS_AR_TIF2_Nucleoli_Agonist: University of Pittsburgh U2OS Androgen Receptor-Transcriptional Intermediary Factor 2 (AR-TIF2) Agonism High Content Imaging Assay for Nucleoli Translocation (AID 2283998; active = hit-call score of the fitted dose curve at least 0.9, where 1 is the maximum)
# Chain of Nucleoli Translocation, AR (gene 367) (P10275 whole entry, looked up): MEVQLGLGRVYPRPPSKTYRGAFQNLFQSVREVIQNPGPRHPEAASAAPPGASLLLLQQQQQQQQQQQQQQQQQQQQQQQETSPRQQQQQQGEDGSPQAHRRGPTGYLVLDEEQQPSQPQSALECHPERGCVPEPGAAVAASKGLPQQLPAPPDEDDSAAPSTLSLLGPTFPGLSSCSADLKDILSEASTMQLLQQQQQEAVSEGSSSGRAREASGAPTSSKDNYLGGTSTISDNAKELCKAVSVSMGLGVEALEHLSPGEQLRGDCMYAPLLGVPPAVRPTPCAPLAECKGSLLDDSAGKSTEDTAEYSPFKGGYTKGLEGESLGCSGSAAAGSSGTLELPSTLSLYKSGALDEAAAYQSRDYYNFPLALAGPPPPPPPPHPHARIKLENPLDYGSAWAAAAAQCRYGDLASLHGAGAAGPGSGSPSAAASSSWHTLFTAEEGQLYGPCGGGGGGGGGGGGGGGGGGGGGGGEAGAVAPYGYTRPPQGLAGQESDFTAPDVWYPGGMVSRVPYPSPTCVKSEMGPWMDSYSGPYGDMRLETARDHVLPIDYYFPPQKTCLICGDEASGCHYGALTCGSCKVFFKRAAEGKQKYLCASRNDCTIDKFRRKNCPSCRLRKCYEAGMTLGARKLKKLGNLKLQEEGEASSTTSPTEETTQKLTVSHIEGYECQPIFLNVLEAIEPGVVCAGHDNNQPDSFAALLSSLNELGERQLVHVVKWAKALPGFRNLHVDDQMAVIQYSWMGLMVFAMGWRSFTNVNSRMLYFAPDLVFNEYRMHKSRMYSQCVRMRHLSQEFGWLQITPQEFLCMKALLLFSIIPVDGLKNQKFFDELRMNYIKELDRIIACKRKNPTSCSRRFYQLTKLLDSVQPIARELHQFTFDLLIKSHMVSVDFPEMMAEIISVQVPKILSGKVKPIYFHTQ
# In short: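 RFP-AR / GFP-TIF2 cells; cpds diluted in serum-free medium; single-point screen 20 uM final (0.2% DMSO), actives confirmed in triplicate; conc-response 0.195–50 uM final (0.5% DMSO). Readout: nucleolar red fluorescence, positive direction vs DMSO.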
# [13] = target: Ratio of Nucleoli Translocation and Cytoplasm, AR (gene 367) (UniProt P10275); experiment: UPITT_HCI_U2OS_AR_TIF2_Nucleoli_Cytoplasm_Ratio_Antagonist: University of Pittsburgh U2OS Androgen Receptor-Transcriptional Intermediary Factor 2 (AR-TIF2) Antagonism High Content Imaging Assay for Ratio of Nucleoli Translocation and Cytoplasm (AID 2283999; active = hit-call score of the fitted dose curve at least 0.9, where 1 is the maximum;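 also: antagonists lower the DHT-driven ratio of nucleolar to cytoplasmic red signal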)
# Chain of Ratio of Nucleoli Translocation and Cytoplasm, AR (gene 367) (P10275 whole entry, looked up): as above
# In short: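 U2OS cells expressing RFP-tagged human AR and GFP-tagged TIF2; compounds tested at 20 uM final (0.2% DMSO) in primary screen, 0.195–50 uM (0.5% DMSO) for concentration response. Readout: nucleolar-to-cytoplasmic red fluorescence ratio by high-content imaging, fitted relative to DHT.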
# [14] = target: Ratio of Nucleoli Translocation and Cytoplasm, AR (gene 367) (UniProt P10275); experiment: UPITT_HCI_U2OS_AR_TIF2_Nucleoli_Cytoplasm_Ratio_Agonist: University of Pittsburgh U2OS Androgen Receptor-Transcriptional Intermediary Factor 2 (AR-TIF2) Agonism High Content Imaging Assay for Ratio of Nucleoli Translocation and Cytoplasm (AID 2284000; active = hit-call score of the fitted dose curve at least 0.9, where 1 is the maximum;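 also: hits raise the red nucleolar to cytoplasm ratio above vehicle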)
# In short: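 Read-out first: nucleolar-to-cytoplasm ratio of red (AR-RFP) signal, quantified by high-content imaging in U2OS cells co-expressing TIF2-GFP. Activity is scored as signal increase over DMSO. Single-point screening used 20 uM final (0.2% DMSO).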
# [15] = CCTE_Shafer_MEA_acute_spike_number: CCTE's Neural Acute Assay for Total Number of Spikes, Shafer Lab (AID 2284008);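 as to AC50: curve fitted for decrease in spike count so AC50 reflects inhibitors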
# In short: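 Rat cortical cultures, DIV 13/15, 37 C. 40 min baseline rec, cpd 0.03-40 uM, 40 min post-dose rec. Band-pass 300-5000 Hz, spike threshold 8x rms; % change in spike count per well, DMSO neg ctrl, loss-of-signal fit.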
# [16] = CCTE_Simmons_MITO_basal_resp_rate: CCTE's HepG2 Seahorse XF Respirometric Screening Assay at Basal Respiratory State, Simmons Lab (AID 2284001); conditions: actives raise or lower the signal
# In short: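 HepG2 respirometry; 7-pt titration 125 nM–100 uM final; kinetic OCR at 6 min intervals for 72 min; n=3 biological, technical singles; DMSO baseline, gain or loss fit; fenpyroximate (decrease) and 2,4-DNP (increase) controls.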
# [17] = CCTE_Simmons_MITO_max_resp_rate: CCTE's HepG2 Seahorse XF Respirometric Screening Assay at Maximal Respiratory State [uncoupled], Simmons Lab (AID 2284002); conditions: actives raise or lower the signal
# In short: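 HepG2, Seahorse XF96, maximal OCR post-FCCP. Cpd 125 nM–100 uM final (7 conc), n=3 biological. Kinetic reads every 6 min (3 min mix/3 min measure) over 72 min; fit bidirectional vs DMSO.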
# [18] = CCTE_Simmons_MITO_inhib_resp_rate: CCTE's HepG2 Seahorse XF Respirometric Screening Assay at Inhibited Respiratory State [full ETC block], Simmons Lab (AID 2284006); conditions: actives raise or lower the signal
# In short: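 HepG2 cells on Seahorse XF96; oxygen consumption measured after test compound, then FCCP, then rotenone/antimycin A injections over 72 min. Test chemicals at 7 concentrations, 125 nM–100 uM final. OCR fitted bidirectionally versus DMSO.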
# [19] = CCTE_Simmons_MITO_viability: CellTiter-Glo Viability Assessment for CCTE's HepG2 Seahorse XF Respirometric Screening Assay [post-hoc], Simmons Lab (AID 2284007; active = hit-call score of the fitted dose curve at least 0.9, where 1 is the maximum;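 as to AC50: cells exposed to chemical for 90 min before the ATP read; actives lower ATP signal relative to DMSO baseline meaning reduced viability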)
# In short: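 HepG2 cells from the Seahorse XF respirometry run were exposed 90 min to a 7-point series, 125 nM–100 uM final, DMSO vehicle; ATP content then read by luciferase luminescence. Three biological replicates, technical singles; loss of signal fitted versus DMSO.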
compound,measurement,setting,value
C[C@@H]1C[C@@H]([C@H](O)CC2CC(=O)NC(=O)C2)C(=O)[C@@H](C)C1,outcome,[1],inactive
same,AC50,[2],7.82 µM (active)
same,outcome,[3],inactive
same,outcome,[4],inactive
same,AC50,[5],9.42 µM (active)
same,outcome,[6],inactive
same,outcome,[7],inactive
same,outcome,[8],inactive
same,outcome,[9],inactive
same,outcome,[10],inactive
same,outcome,[11],inactive
CCC(=O)C(CC(C)N(C)C)(c1ccccc1)c1ccccc1 (stereo not given),outcome,[12],inactive
same,outcome,[13],inactive
same,outcome,[14],inactive
same,AC50,[15],0.0569 µM (active)
CC(C)(c1ccccc1)c1ccc(O)c(C(C)(C)c2ccccc2)c1,outcome,[16],inactive
same,AC50,[17],50 µM (active)
same,outcome,[18],inactive
same,AC50,[15],8.24 µM (active)
C[C@]12CCC(=O)C[C@@H]1CC[C@@H]1[C@@H]2CC[C@]2(C)[C@@H](O)CC[C@@H]12,outcome,[16],inactive
same,outcome,[17],inactive
same,outcome,[18],inactive
same,outcome,[19],inactive
same,AC50,[15],20 µM (active)
CC(C)c1cccc(C(C)C)c1O,outcome,[12],inactive
same,outcome,[13],inactive
same,outcome,[14],inactive
C=CCc1ccc(OC)cc1,outcome,[13],inactive
same,outcome,[14],inactive
ClC1(Cl)C2(Cl)C3(Cl)C4(Cl)C(Cl)(Cl)C5(Cl)C3(Cl)C1(Cl)C5(Cl)C24Cl (stereo not given),outcome,[15],inactive
CC(C)CCCCCCOC(=O)c1ccccc1C(=O)OCCCCCCC(C)C,outcome,[14],inactive
CCOP(=S)(OCC)SCSP(=S)(OCC)OCC,outcome,[15],inactive
O=[N+]([O-])c1ccc(O)c([N+](=O)[O-])c1,outcome,[13],inactive
same,outcome,[14],inactive
same,AC50,[16],13 µM (active) and 10.3 µM (active)
same,outcome,[17],inactive
same,outcome,[18],inactive
same,AC50,[19],18.1 µM (active)
same,outcome,[19],inactive
CC(C)(OO)c1ccccc1,outcome,[15],inactive

# Reference: PubChem BioAssay (EPA / NIEHS)
